This note sets out measurements from article PMC12864922, “TDP-43 directly inhibits mRNA accumulation in neurites through modulation of mRNA stability”.

B1: ENSMUSG00000061578.22|Ksr2|4:9;112:122;211:217;222:226 (ssRNA)
RNA: GGGAGUUCUACAGUCCGACGAUCGCUUCGAUAUCCGCAUGCUAACCACACACAUGACGUCACAGAGGCUGUCCACACCUUCGACUUGUACCCCGUUACUCAGGCACGAUCAGGGACCACUCAACUAGGACCAAACUGGGCCAGAGAGGGUCCCAACACACCACACAAGGAGCCACAGACUGAGCACACCACCUCGGACUGUGGAGACCAAGACACAUGCCCAGUGGGCAGACUCAGACUCACACGCUGGACCACACACACCGCAACACACUACACAUGGACAGGGCCAACUGCUAUCCUUCUGCUCUUGCGGUCGCACUAGUGUGGAAUUCUCGGGUGUCAAGG
B2: ENSMUSG00000031028.295|Tub (ssRNA)
RNA: GGGAGUUCUACAGUCCGACGAUCGCUUCGAUAUCCGCAUGCUAUCCCAGGUUGGACACUCGACGAAAGGCACACCUGCUGCAGCAGGUUCUGACACACCUGAGCCAUACAUUGCCAUCAGAGAACCCUCAGCGAGGUAGCCUUUGUUUACAGUCUAGUUUCUAGAGGGCAGUAGGACUUCCAUGCUGGGGCUGGCCUAUCUCCUGAUGAAAGAUUACAGUGCCAUCUCCUUCCCAUAGUUCUGUGUCUGCCCUCCCUCCCUGACUUUAUAGGGAGAAAUCUCCUGACAUUAGAGGUGAUAGAACUCUUGCGGUCGCACUAGUGUGGAAUUCUCGGGUGUCAAGG
B3: ENSMUSG00000031028.549|Tub (ssRNA)
RNA: GGGAGUUCUACAGUCCGACGAUCGCUUCGAUAUCCGCAUGCUAAUAGAUGGACAGCCUGGUUUCCCUUCUCAGCAGUCCUGGCCUCCCCUUCUCUGUAUUCCUUGCCCCAGCUACGAUAUCCUCAUGGGAUUUCAGGAUGCCAGGUGCCAUCAAAGCAUGCUUUUUUGUGGUGCCUAGCACUGUGACUGGGGCCCAACUGCCCUGCAGAGUUGGGACCUUGCACUGCCCUAGACCCUGGCUUUAGAUCUGCUUCAGUCUCCAGAACAGGCUAUGGGAUAGAUUUUUCUUUCAGUUUAUGGCCACUCUUGCGGUCGCACUAGUGUGGAAUUCUCGGGUGUCAAGG
B4: ENSMUSG00000061578.336|Ksr2 (ssRNA)
RNA: GGGAGUUCUACAGUCCGACGAUCGCUUCGAUAUCCGCAUGCUAGGAGUGACCAGUCACCUGCCUCCCAGGGUUCUGCCUUGCCCUUAAGCUAGGGUCCUUCAAGCAUCCACAGACUUAGAGUGUGGUGGUAACAUGCUUGUAAUCCUGGCACUCUGGAGGCUGAGGCAGGAGGAUAACAAGUCUAGACUAUAUAUGAUUUCUGAGGGUCUGUUAGUGAAUAAGUACCUGGAUGACAUGGGACAAGUCCCAGCCUUCCCUGCUCCUGCGCUGCUCUUCCUCUUAUGGGAUAGGGUCUAGGUCAACUCUUGCGGUCGCACUAGUGUGGAAUUCUCGGGUGUCAAGG
B5: ENSMUSG00000061578.503|Ksr2 (ssRNA)
RNA: GGGAGUUCUACAGUCCGACGAUCGCUUCGAUAUCCGCAUGCUAGGGAUUAAAGGUGUGUACCACCAUUGCAAUCUUGAACUCUUGACCAAUAGAAAUCCUAGACUAGUGUUGCUAGGCAACUGACUGUAUUCAGGACACCCAGGGUGGGAGGUGGAUGGAGCUCUUGCCUAACACACACCAAGCCCCAAGUUCCAUCCCCAGUCCCACACAAACCAGAUAUGAUGGUGUGUGCCUAUGUCCCCCACACACGAGAGAGCUGGAGGCAGGAGGAUCAGAAGUUCAGGGCCAUCCUUAAUCAUACACUCUUGCGGUCGCACUAGUGUGGAAUUCUCGGGUGUCAAGG
B6: ENSMUSG00000031028.294|Tub|205:209 (ssRNA)
RNA: GGGAGUUCUACAGUCCGACGAUCGCUUCGAUAUCCGCAUGCUAUAGAUUUCCCAGGUUGGACACUCGACGAAAGGCACACCUGCUGCAGCAGGUUCUGACACACCUGAGCCAUACAUUGCCAUCAGAGAACCCUCAGCGAGGUAGCCUUUGUUUACAGUCUAGUUUCUAGAGGGCAGUAGGACUUCCAUGCUGGGGCUGGCCUAUCUCCUGAUGAAAGAUUACAGUGCCAUCUCCUUCCCAUAGUUCACACACUGCCCUCCCUCCCUGACUUUAUAGGGAGAAAUCUCCUGACAUUAGAGGUGCUCUUGCGGUCGCACUAGUGUGGAAUUCUCGGGUGUCAAGG
B7: ENSMUSG00000032194.156|Kank2|226:232 (ssRNA)
RNA: GGGAGUUCUACAGUCCGACGAUCGCUUCGAUAUCCGCAUGCUAAAAAAAGAAAAAAGGCCAUUCCGGAGUGACUCCCAGCAUCACAGCCCAGAACCUCCUCCUCAAAGGAGAGUAAACAGAGACUGUGAUACUGACCAAGUACAGGCGCUCGCUAUGAAGCCCAUAUGUUCCUGAUUAAGAGCUGGCUGGCCUCAGAGCACUCCCAGAACUAGCUUAAAGUGACAGGCUUUGCUGAAAUCCAAAGGGACAAAAGAGUAGUUUUAUGUUACACACAUUGUUUUUAAUGCCCUGGAGCUCCUGCUCUCUUGCGGUCGCACUAGUGUGGAAUUCUCGGGUGUCAAGG
B8: ENSMUSG00000061578.741|Ksr2 (ssRNA)
RNA: GGGAGUUCUACAGUCCGACGAUCGCUUCGAUAUCCGCAUGCUAUUUAAAUACCUGCUGCAGGCCUCCCAUCUCUGGCUCUUUGUUUCCACUCUGGCCCAAGUUUGAGUCUCCAUAUGGGCCCUUCCUGUCCUCAUGCCCUGCCUGUCUUCAUUCCACCCAUCCACCCUCCUAAGGAUUGGUCUUGUUCCGAGAGUGAUCCUGGUAACGCCAAGCCUCCCUCUGCCCCUGUGUUGGCUUCUGUGACGGACUACCACACACCAAGAGGUUUUUCACAGUGAAGAUGUAUGCUCUCACCAUCCUACCUCUUGCGGUCGCACUAGUGUGGAAUUCUCGGGUGUCAAGG
B9: ENSMUSG00000061578.701|Ksr2|49:53 (ssRNA)
RNA: GGGAGUUCUACAGUCCGACGAUCGCUUCGAUAUCCGCAUGCUAUACUCCCAGAUCUGGGGUGAUCUCUUGAGGUGCCUUCCUGUAGUCUCUACACACAUCUUCUUCUAAGACCACUAAUAACACCGCCUUUCUCCUUGAUCCGGGCCUCAGACCUCUUCAGAGAUUCUUUCUCUGAAUGUACGUGGGGGACUCCAACAGAUGUUGGGAGAAGACUCAAUAUGAGCAUACGGGGUCAUUGUUCAAUCCUGUAUCAAGACCUUGGAGUUGUCUAAGGCUGUGGGUUUUAAAUACCUGCUGCAGGCCUCUUGCGGUCGCACUAGUGUGGAAUUCUCGGGUGUCAAGG

Over roughly 9,900 sequences, “r (bound/input frequency ratio)” has its median near 0.7; the highest 2% begin near 6.5. The entries come from a sample that favours the highest values as a whole.

Sequence of TDP-43 (Q13148 whole entry): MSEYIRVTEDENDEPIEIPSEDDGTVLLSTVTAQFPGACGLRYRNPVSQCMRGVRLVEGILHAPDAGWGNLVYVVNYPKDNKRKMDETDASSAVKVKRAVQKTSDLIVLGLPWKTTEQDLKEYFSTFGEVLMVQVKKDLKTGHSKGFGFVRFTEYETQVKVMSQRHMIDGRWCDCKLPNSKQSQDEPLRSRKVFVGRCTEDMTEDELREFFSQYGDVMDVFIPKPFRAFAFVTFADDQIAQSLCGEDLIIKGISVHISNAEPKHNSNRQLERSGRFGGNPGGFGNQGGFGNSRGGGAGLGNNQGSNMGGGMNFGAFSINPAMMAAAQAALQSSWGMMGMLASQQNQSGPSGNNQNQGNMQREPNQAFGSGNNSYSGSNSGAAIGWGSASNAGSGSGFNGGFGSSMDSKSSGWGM

For this assay, the target named is TDP-43 (Homo sapiens, UniProt Q13148 1-414). Put plainly: RNA Bind-n-Seq with designed 260-mer pool; 25 mM Tris-HCl, 150 mM KCl, 3 mM MgCl2, BSA (printed 500 mg/mL), 20 units/mL SUPERase IN; pH not stated; 500 nM RNA pool, 1 h, 4 C; TDP-43 5, 50, 500 nM; high values mean tight binding. Particulars: protein: recombinant; tags: SBP (GST cleaved off with PreScission; pGEX-GST-SBP). The essentials:
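Recombinant SBP-tagged TDP-43 at 5, 50 or 500 nM was captured on streptavidin beads, then incubated 1 h at 4 °C with 500 nM of an in vitro-transcribed 260-nt 3′ UTR oligo pool in 25 mM Tris-HCl, 150 mM KCl, 3 mM MgCl2, BSA and SUPERase IN. Bound RNA was washed, eluted with biotin, reverse transcribed, PCR-amplified and sequenced. Binding is R, each oligo's mapped-read-normalized abundance in the bound sample divided by its abundance in input. Duplicates used two independent protein batches.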
Consider B1, for which the binding signal was 1.84 R (bound/input frequency ratio).
With B2, the binding signal is 0.563 R (bound/input frequency ratio).
Then B3, with 0.419 R (bound/input frequency ratio).
Turning to B4, the binding signal is 0.934 R (bound/input frequency ratio).
The result for B5 reads 1.74 R (bound/input frequency ratio).
The result for B6 reads 0.471 R (bound/input frequency ratio); that for B7, 0.257 R (bound/input frequency ratio); that for B8, 2.01 R (bound/input frequency ratio).
On to B9, for which the binding signal is 0.26 R (bound/input frequency ratio).
